Experimental data published in PubChem BioAssay AID1347414 (National Center for Advancing Translational Sciences (NCATS), 2020).
Results filed as inconclusive are left out. Entries that show only a call come without a potency. Active and inactive are the calls of the source. The call rests on the fitted dose curve; in most records, active means well fitted inhibition curve with a large enough effect; inconclusive means small, poorly fitted or top-dose-only effect; inactive means no such curve, though single readings can be large or run the other way. Numbered stars: 1 amine (or outer) side, 2 acyl side, 3 side chain; on linkers, the order of the positions; unused ones are H or OH. Bridge positions count the residues as written; N and C are the ends. Square brackets hold non-standard residues; d marks the D form. Peptide text beside a SMILES is read from it. I, II: the chains in the order shown. Actinocin(9to1) = Cc1c2oc3c(C)ccc(C(=O)[*:1])c3nc-2c(C(=O)[*:2])c(N)c1=O; NMeV = CN[C@H](C(=O)O)C(C)C; Sar = CNCC(=O)O
Potency means the concentration at half of the fitted maximal effect.

Test: qHTS to identify inhibitors of the type 1 interferon - major histocompatibility complex class I in skeletal muscle: Secondary screen by immunofluorescence; further: nearly all actives have a fitted effect of over 70% in size
Details: C25cl48 myoblasts, IFN-b induced HLA-ABC immunofluorescence, 24 h, Viability; series mostly up to 49.8 µM
Summary of the method: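 Immortalized human myoblasts C25cl48 were stimulated with 4.0 ng/ml IFN-beta and exposed to an 11-point 1:3 compound titration, top 50 uM, for 24 h at 37 C. They were then fixed and immunostained for HLA-ABC, and quantified by laser scanning cytometry.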
In the case of `O=C(/C=C/c1ccc(CN(CCO)CCc2c[nH]c3ccccc23)cc1)NO`, the Potency is reported as “inactive”. With `CC(C)(C)c1nc2c3cc[nH]c(=O)c3c3cc(F)ccc3c2[nH]1` the Potency was “inactive”. With `CC(C)c1cc(-c2n[nH]c(=O)n2-c2ccc3c(ccn3C)c2)c(O)cc1O` the Potency was “inactive”. With `CN1CCN(c2cccc(Nc3nc4c(-c5ccc(S(C)(=O)=O)cc5)cccn4n3)c2)CC1` the Potency was “inactive”. With `COc1nnc2ccc(N3CCC(c4ccc(OCCN5CCN(C)C(=O)[C@H]5C)cc4)CC3)nn12` the Potency was “inactive”. For `N#CC[C@H](C1CCCC1)n1cc(-c2ncnc3[nH]ccc23)cn1`, the Potency was “inactive”. In the case of `CC(=O)Oc1ccc(C2(c3ccc(OC(C)=O)cc3)C(=O)Nc3ccccc32)cc1`, the Potency is reported as “inactive”. With `C1=C/COCc2cc(ccc2OCCN2CCCC2)Nc2nccc(n2)-c2cccc(c2)COC/1` the Potency was 11.5 µM (active). For `CC(=O)NCC(=O)N1[C@@H]2CC[C@H]1c1ccc(Nc3ncc(C(F)(F)F)c(NC4CCC4)n3)cc12`, the Potency was “inactive”. For `CC1(C)CC(=O)c2c(C(F)(F)F)nn(-c3ccc(C(N)=O)c(NC4CCC(OC(=O)CN)CC4)c3)c2C1` (stereo not drawn), the Potency was “inactive”. In the case of `COc1cc(F)ccc1-c1ncnc(Nc2cccc(CS(C)(=N)=O)c2)n1` (stereo not drawn), the Potency is reported as “inactive”. With `Cc1c2oc3c(C)ccc(C(=O)N[C@@H]4C(=O)N[C@H](C(C)C)C(=O)N5CCC[C@H]5C(=O)N(C)CC(=O)N(C)[C@@H](C(C)C)C(=O)O[C@@H]4C)c3nc-2c(C(=O)N[C@@H]2C(=O)N[C@H](C(C)C)C(=O)N3CCC[C@H]3C(=O)N(C)CC(=O)N(C)[C@@H](C(C)C)C(=O)O[C@@H]2C)c(N)c1=O` (I: T[dV]P[Sar][NMeV] / II: T[dV]P[Sar][NMeV]; ester I:1-I:C, II:1-II:C; linker I:N-II:N via Actinocin(9to1)) the Potency was “inactive”. With `COc1ncc(Nc2ncc(C(C)N3CCN(S(C)(=O)=O)CC3)cc2-c2nc(C)nc(N)n2)cc1F` (stereo not drawn) the Potency was “inactive”. With `COCCN1CCN(Cc2ccc(-c3n[nH]c4c3C(=O)c3c(NC(=O)NN5CCOCC5)cccc3-4)cc2)CC1` the Potency was 20.5 µM (active). For `Cc1ccc([N+](=O)[O-])cc1S(=O)(=O)N(C)/N=C/c1cnc2ccc(Br)cn12`, the Potency was “inactive”. In the case of `COc1cccc2c1C(=O)c1c(O)c3c(c(O)c1C2=O)C[C@@](O)(/C(CO)=N/NC(=O)CCCCCN1C(=O)C=CC1=O)C[C@@H]3O[C@H]1C[C@H](N)[C@H](O)[C@H](C)O1`, the Potency is reported as “inactive”. With `COC1CC(C(=O)c2ccc3c(N)ncc(-c4ccc(-c5cnn(C)c5)cc4)c3n2)C1` (stereo not drawn) the Potency was “inactive”. In the case of `COC(=O)c1nc(Cl)c(Cl)nc1N`, the Potency is reported as 9.13 µM (active). In the case of `CC1(C)CC(=O)c2c(C(F)(F)F)nn(-c3ccc(C(N)=O)c(NC4CCC(O)CC4)c3)c2C1` (stereo not drawn), the Potency is reported as “inactive”. With `C=CC(=O)N1CC/C(=C\c2ccc(F)c([N+](=O)[O-])c2)C(=O)/C(=C/c2ccc(F)c([N+](=O)[O-])c2)C1` the Potency was 0.408 µM (active). With `CC(=O)Nc1ccc([C@H](C)C(=O)Nc2ncc(C(C)C)s2)cc1` the Potency was “inactive”. In the case of `COc1cccc2c1C(=O)c1c(O)c3c(c(O)c1C2=O)C[C@@](O)(C(=O)CO)C[C@@H]3O[C@H]1C[C@H](N)[C@@H](O)[C@H](C)O1`, the Potency is reported as “inactive”. With `N#CCC1(n2cc(-c3ncnc4[nH]ccc34)cn2)CN(C2CCN(C(=O)c3ccnc(C(F)(F)F)c3F)CC2)C1` the Potency was “inactive”.
